# Screens: PubChem, The Scripps Research Institute Molecular Screening Center
# hcDAF-12 act = H. contortus DAF-12 activation, primary screen; HEK293 hcDAF-12 lit1-tk-luc reporter, luminescence; 0% DMSO, 100% Δ7-dafachronic acid; activation, % at 6.8 µM; actives 1.4% (n = 370,000);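 active means activation above the mean of all tested compounds plus 3 SD, cut at about 5.5% in these data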;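 further: 100% = response to 3 µM Δ7-dafachronic acid high control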
# hgDAF12 agonist = hgDAF-12 agonism, primary luciferase screen; HEK293 GAL4-hgDAF12 UAS-luciferase reporter, agonist luminescence; normalized to butyrate control; activation, % at 6.8 µM; actives 1.8% (n = 370,000); AID 687014;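 active means activation above a cutoff set at the mean of all screened compounds plus 3 SD, cut at about 10% in these data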;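 further: 0% = DMSO wells and 100% = sodium butyrate wells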
# ssDAF-12 act = S. stercoralis DAF-12 activation, primary screen. HEK293 ssDAF-12/GRIP1 lit1-tk-luc reporter, luminescence; % of 3 µM dafachronic acid response. activation, % at 6.8 µM. AID 652126. actives 1% (n = 370,000);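 active means activation above the mean over all tested compounds plus 3 SD, cut at about 0.9% in these data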;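 further: 0% = DMSO-only wells and 100% = 3 µM delta7-dafachronic acid wells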
# DAX1 inh-1 = blocks DAX1 repression of SF-1 activated StAR promoter. HEK293T StAR-luciferase reporter, SF-1/DAX-1 repression relief. inhibition, % at 6.8 µM. actives 1.1% (n = 370,000). AID 652010;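 active means inhibition above the mean over all tested compounds plus 3 SD, cut at about 3.6% in these data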;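 further: 0% = DAX-1 cells with DMSO and 100% = cells lacking DAX-1 with DMSO; higher inhibition means more luminescence from relief of DAX-1 repression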
# DAX1 inh-2 = NR0B1 (DAX1) inhibition. actives 0.99% (n = 340,000). AID 504766. HEK293 Gal4-DAX1 luciferase reporter, luminescence. P51843. inhibition, % at 6.75 µM;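 active means inhibition above the mean over all tested compounds plus 3 SD, cut at about 4.2% in these data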;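 further: 0% = DAX1-transfected cells with DMSO and 100% = empty-vector control cells with DMSO; inhibition shows as a rise in luminescence from relieved DAX1 repression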
# Target sequence (P51843 207-470 limits assumed): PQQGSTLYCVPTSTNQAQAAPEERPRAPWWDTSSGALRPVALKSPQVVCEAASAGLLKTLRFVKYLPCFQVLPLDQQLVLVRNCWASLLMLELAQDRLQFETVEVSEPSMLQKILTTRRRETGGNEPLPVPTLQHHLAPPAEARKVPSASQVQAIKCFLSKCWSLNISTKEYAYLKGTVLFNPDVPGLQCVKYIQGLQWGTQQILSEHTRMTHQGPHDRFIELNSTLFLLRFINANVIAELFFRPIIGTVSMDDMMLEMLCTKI
# Numbers without * were called inactive; . = not tested or not shown. The list is not random: actives were taken first. Their share in the collection is about 4.1%.
SMILES,hcDAF-12 act,hgDAF12 agonist,ssDAF-12 act,DAX1 inh-1,DAX1 inh-2
COc1cc(NC(=O)c2ccccc2)c(C)cc1NC(=O)CSc1nnc(-c2ccco2)n1Cc1ccco1,1,-3,-1,0,.
CC1CCN(S(=O)(=O)N2CCCC(C(=O)NCc3ccccc3Cl)C2)CC1 (centres undefined),-1,-4,0,-1,0
Cc1ccc(S(=O)(=O)N(C)[C@H]2C[C@H]3c4cc(N5CCOCC5)ccc4CCN3C[C@H]2[C@H](C)O)cc1,-2,2,-1,0,.
Cc1ccsc1C(=O)NNC(=S)NC1CCCCC1,0,4,0,4.1*,1
Cc1ccccc1CNC(=O)C1CCCN(c2ncccn2)C1 (centres undefined),-1,-1,-1,0,.
CCOC(=O)CSc1nc2sc3c(c2c(=O)n1-c1ccc(C)cc1)CCN(C)C3,6.1*,0,0,0,-1
O=C(NC(=S)N1CCCCC1CO)c1cccs1 (centres undefined),3,1,0,2,6.5*
CCOc1ccc(-c2nnc(-c3ccco3)o2)cc1OCC,-1,7,-1,1,7.7*
COc1ccccc1-c1cc(C(=O)NC(C)C)no1,5,8,0,2,1
CC(NC(=O)CSc1ncccc1C(=O)O)C1CC2CCC1C2 (centres undefined),-1,0,-1,0,5.1*
Cc1ccc2c(c1)Oc1ccccc1C=C2C(=O)O,1,-1,-1,1,4.3*
Cn1c(SCC2CCC2)nnc1-c1ccco1,2,8,-1,-1,.
CCC(=O)Nc1ccc(S(=O)(=O)N2CCc3ccccc32)cc1,-1,-1,-1,-1,0
CCn1c(C)cc(/C=C2/SC(=S)N(CC(=O)O)C2=O)c1C,-1,3,-1,1,-1
COc1ccc(NC(=O)Nc2nccs2)cc1,1,11*,-1,0,2
COCCNC(=O)CSc1nc2ccc(N3CCOCC3)cc2c(=O)n1CCc1ccccc1,3,1,-2,0,0
CSc1nc2ccc(NC(=O)c3ccc(Cl)s3)cc2s1,0,2,-1,4.1*,1
COC(=O)c1ccc2nc(-c3ccco3)c(Cc3ccccc3OC)n2c1,2,6,1.3*,-2,.
CN=C1S/C(=C/c2cc(C)n(-c3cc(C)ccc3OC)c2C)C(=O)N1C,-3,-3,-2,.,.
Cc1cc(OCc2cc(C(=O)N(C)Cc3ccccn3)no2)cc(C)c1Cl,1,11*,0,1,1
Clc1cccc(-c2nc3ccc(Br)cn3c2Cc2ccsc2)c1,4,8,-1,3,.
CC(C)C(=O)N[C@H]1[C@H](O)CCC[C@]12C(=O)N(Cc1ccccc1)c1ccccc12,-2,3,-1,1,.
COC(=O)[C@]12C[C@H](CC(=O)NCCc3ccccc3OC)C(=O)N(Cc3ccc4c(c3)OCO4)C1=C[C@H](C(C)(C)C)O[C@@H]2C,-1,-1,0,-2,.
O=C(c1cc2ccccc2o1)N1CCN(Cc2nc3ccccc3s2)CC1,6.2*,5,1,0,1
Cc1ccc2nc(-c3ccc(Cl)cc3)c(Cc3ccsc3)n2c1,2,13*,1,3,.
SMILES,hcDAF-12 act,hgDAF12 agonist,ssDAF-12 act,DAX1 inh-1,DAX1 inh-2
CCCC(=O)N1CCC[C@]2(CC[C@@H](CCC#N)O2)C1,1,-1,-1,0,.
Cc1cccc(NC(=O)CSc2nc3c([nH]c4ccccc43)c(=O)n2C)c1,6.0*,5,1,1,-1
O=C(CCNC(=O)c1ccc([N+](=O)[O-])cc1)NCCC1=CCCCC1,-1,-1,0,0,0
CC(C)(C)n1ncc2c(=O)n(CC(=O)NCc3ccccc3Cl)cnc21,6.1*,9,0,2,0
COc1ccc(C)cc1Nc1n[n+](-c2ccccc2)c(-c2ccc(SC)cc2)s1,2,12*,0,0,4
COc1ccc(/C=N/Nc2ccccn2)cc1OC,0,3,-2,1,.
COc1ccc(Nc2nc(N)c([N+](=O)[O-])c(NCCO)n2)cc1,1,-2,-1,0,.
O=C(OCC(=O)c1c[nH]c2ccccc12)c1cccc([N+](=O)[O-])c1,3,6,1.8*,0,0
Cn1cccc1/C=N/NC(=O)c1ccccn1,2,12*,0,3.7*,1
COCc1cc(C)nc2sc(C(=O)Nc3cccc(OC)c3)c(N)c12,6,10*,0,1,4.9*
C(#CC1=CCCCC1)CNCC1CC1,-1,6,-1,0,.
